Assay results: PubChem BioAssay
For some of these results: Entries with a potency or affinity are not part of this list. Calls of active or inactive are those of the source.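 How the source made its calls, unless noted: active means calcium signal rise above buffer-control mean plus 5 SD in both duplicates, and also a hit in the primary screen; inactive means the rest.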

What was measured:
[1] = system: TRPC4 beta (transient receptor potential cation channel C4), mouse; assay: activators of mouse TRPC4 channel, confirmation, cell-based, Fluo4 calcium, HEK293 TRPC4beta/mu-opioid, duplicates, 10 µM (AID 2426;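 active means fluorescence ratio normalized to control raised more than 50% in primary screen plus both repeat runs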); conditions: Fluo4 calcium fluorescence, at 10 µM; stronger effect = higher value
[2] = system: transient receptor potential cation channel C4 beta (TRPC4), mouse; assay: activators of mouse TRPC4 channel, confirmation, cell-based, second round, Fluo4, HEK293 TRPC4beta/mu-opioid, 1 µM (AID 2461;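 active means primary screen active and over 50% activation in each of two duplicate runs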); conditions: Fluo4 calcium fluorescence, at 1 µM; stronger effect = higher value
[3] = system: TRPC4 (transient receptor potential cation channel C4 beta), mouse; assay: positive allosteric modulators of mouse TRPC4, confirmation, cell-based, second round, Fluo-4, HEK293 TRPC4beta/mu-opioid, 1 µM (AID 2554;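 active means primary screen hit whose fluorescence ratio, in both repeats, exceeds the weak agonist control mean by 3 SD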); conditions: DAMGO EC20, Fluo-4 calcium flux, at 1 µM; stronger effect = higher value
[4] = system: TRPC4 beta (transient receptor potential cation channel C4), mouse; assay: positive allosteric modulators of mouse TRPC4, confirmation, cell-based, Fluo-4, HEK293 TRPC4beta/mu-opioid (AID 2555;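 active means primary screen hit whose calcium fluorescence ratio, in both repeats, exceeds the weak agonist control mean by 3 SD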); conditions: DAMGO EC20, Fluo-4 calcium flux, at 10 µM; stronger effect = higher value
[5] = target: Short transient receptor potential channel 4 (Mus musculus) (UniProt Q9QUQ5); assay: inhibitors of mouse TRPC4 channel, confirmation, cell-based, Fluo4, HEK293 TRPC4beta/mu-opioid (AID 2636;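 active means calcium signal cut by more than 3 SD below the full-agonist control yet still positive, in both repeats and the earlier primary screen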); conditions: DAMGO, Fluo4 calcium flux, at 10 µM; stronger effect = higher value
[6] = target: Short transient receptor potential channel 4 (Mus musculus) (UniProt Q9QUQ5); assay: inhibitors of mouse TRPC4 channel, confirmation, cell-based, second round, Fluo4, HEK293 TRPC4beta/mu-opioid, 1 µM (AID 2637;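 active means calcium signal ratio cut to more than 3 SD under the fully stimulated control mean yet still positive, in both repeats and the primary screen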;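 on inhibition: percent of integrated ratio relative to wells lacking test compound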); conditions: Fluo4 calcium flux, DAMGO, at 1 µM; stronger effect = higher value
[7] = target: Short transient receptor potential channel 4 (Mus musculus) (UniProt Q9QUQ5); assay: mouse TRPC4 channel activators, dose response, cell-based, HEK293 TRPC4/mu-opioid, Fluo-4 calcium (AID 434937;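 active means primary screen activator hit with a dose response curve and TRPC4 channel activation at any tested dose; inactive means no activation, no dose response, or not a primary hit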)
[8] = target: Short transient receptor potential channel 4 (Mus musculus) (UniProt Q9QUQ5); assay: TRPC4 positive allosteric modulators, dose response, cell-based, HEK293 TRPC4/mu-opioid, Fluo-4 calcium, EC20 DAMGO (AID 434941;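 active means earlier screen potentiator hit that boosts the TRPC4 ion channel at some dose, with a dose response; inactive means no potentiation, no dose response, or not a prior hit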;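 further: calcium entry triggered by an EC20 dose of DAMGO at the co-expressed mu-opioid receptor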)
[9] = target: Short transient receptor potential channel 4 (Mus musculus) (UniProt Q9QUQ5); assay: mouse TRPC4 channel inhibitors, dose response, cell-based, HEK293 TRPC4/mu-opioid, Fluo-4 calcium (AID 434942;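 active means primary screen inhibitor hit that blocks the TRPC4 channel at some tested dose, yielding a dose curve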)
[10] = target: Short transient receptor potential channel 6 (Mus musculus) (UniProt Q61143); assay: inhibition of mouse TRPC6 channel, confirmation, selectivity assay for TRPC4 inhibitor project, cell-based, HEK293, membrane potential dye, duplicate (AID 434948;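 active means active in primary screen and both duplicates, each dropping signal beyond three positive-control SD with fluorescence still positive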); conditions: HEK293 TRPC6, membrane potential dye fluorescence, at 10 µM, stimulated with maximal-effect acetylcholine; stronger effect = higher value
[11] = target: Short transient receptor potential channel 6 (Mus musculus) (UniProt Q61143); assay: activation of mouse TRPC6 channel, confirmation, selectivity assay for TRPC4 activator project, cell-based, HEK293, membrane potential dye, duplicate (AID 434950;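 active means membrane potential signal rise above negative control mean plus 3 SD in both duplicates, also active in the earlier TRPC4 screen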); conditions: HEK293 TRPC6, membrane potential fluorescence, at 10 µM; stronger effect = higher value
[12] = target: Short transient receptor potential channel 6 (Mus musculus) (UniProt Q61143); assay: TRPC6 potentiation by TRPC4 potentiator hits, confirmation, selectivity assay for TRPC4 potentiator project, HEK293 cells, membrane potential dye, duplicate (AID 434952;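 active means compound raising the membrane signal above positive-control mean plus 3 SD in both repeats, and a primary screen hit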); conditions: HEK293 TRPC6, membrane potential dye fluorescence, at 10 µM, maximal acetylcholine added after compound; stronger effect = higher value
[13] = target: Short transient receptor potential channel 4 (Mus musculus) (UniProt Q9QUQ5); assay: calcium flux activators in TRPC4/5HT1a cells, counter-screen for TRPC4 activator project, cell-based, second counter screen, HEK293 TRPC4/5HT1a, Fluo-4 (AID 434977); conditions: Fluo-4 calcium flux, at 10 µM; stronger effect = higher value
[14] = calcium flux inhibitors in TRPC4/5HT1a cells, confirmation, counter-screen for TRPC4 inhibitor project, cell-based, second counter screen, HEK293 TRPC4/5HT1a, Fluo-4 (AID 434978;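 active means primary screen active whose calcium signal fell more than 3 SD beyond the full-serotonin control mean in both duplicate plates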;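 on outcome: serotonin given first at submaximal then at maximal dose after compound preincubation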); conditions: Fluo-4 calcium flux, at 10 µM, serotonin added to trigger calcium flux; stronger effect = higher value
[15] = system: TRPC4 (mouse), co-expressed with 5HT1a in HEK293; assay: calcium flux potentiators in TRPC4/5HT1a cells, confirmation, counter-screen for TRPC4 potentiator project, cell-based, second counter screen, HEK293 TRPC4/5HT1a, Fluo-4 (AID 434979;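 active means signal rise over 3 SD above mean of control wells given weak agonist, in both repeats and first screen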); conditions: Fluo-4 calcium flux, at 10 µM, serotonin added at its EC20 dose; stronger effect = higher value
[16] = calcium flux activation in mu-opioid HEK293 cells, confirmation, counter-screen for TRPC4 activator project, cell-based, HEK293 mu-opioid receptor line (AID 449723;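 active means hit in primary screen, with calcium signal over 5 SD above buffer well mean in both duplicates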;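 further: counter screen cells carry the mu-opioid receptor alone and lack TRPC4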); conditions: Fluo-4 calcium fluorescence, at 10 µM; stronger effect = higher value
[17] = calcium flux enhancement in mu-opioid HEK293 cells, confirmation, counter-screen for TRPC4 allosteric potentiator project, cell-based, HEK293 mu-opioid receptor line (AID 449724;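 active means calcium signal rise more than 3 SD above the low-dose agonist control mean, in both duplicate plates and the primary screen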); conditions: Fluo-4 calcium flux, at 10 µM, compound added before EC20 DAMGO stimulus; stronger effect = higher value
[18] = thallium flux activation in parental CHO cells, counter-screen for KCNQ1 potentiator project (AID 493006;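 active means duplicate-averaged activation above buffer control mean plus 5 SD of those controls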); conditions: parental CHO-K1 cells, FluxOR thallium flux, at 10 µM; stronger effect = higher value
[19] = target: Potassium voltage-gated channel subfamily KQT member 1 (Homo sapiens) (UniProt P51787); assay: KCNQ1 potassium channel potentiators, confirmation, FluxOR thallium flux, CHO cells, duplicates (AID 493007;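 active means potentiation averaged over duplicate wells exceeding buffer-only control mean by more than 3 SD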;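 further: cells depolarized by a potassium plus thallium sulfate stimulus after compound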); conditions: KCNQ1 cell line, FluxOR thallium flux fluorescence, at 10 µM; stronger effect = higher value, % of reference activator effect, buffer zero
[20] = target: Potassium voltage-gated channel subfamily KQT member 2 (Rattus norvegicus) (UniProt O88943); assay: rat KCNQ2 channel potentiation, selectivity assay for KCNQ1 potentiator project, KCNQ2-CHO-K1 cells (AID 493009;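 active means mean duplicate potentiation above the buffer control mean plus 5 SD of buffer wells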;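 further: assay conditions were tuned for KCNQ1 rather than KCNQ2 modulators; signal is max minus min fluorescence divided by baseline after thallium stimulus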); conditions: FluxOR thallium flux fluorescence, at 10 µM; stronger effect = higher value, scaled: buffer 0, activator control 100
Sequence of Potassium voltage-gated channel subfamily KQT member 2 (Rattus norvegicus) (O88943 whole entry, looked up): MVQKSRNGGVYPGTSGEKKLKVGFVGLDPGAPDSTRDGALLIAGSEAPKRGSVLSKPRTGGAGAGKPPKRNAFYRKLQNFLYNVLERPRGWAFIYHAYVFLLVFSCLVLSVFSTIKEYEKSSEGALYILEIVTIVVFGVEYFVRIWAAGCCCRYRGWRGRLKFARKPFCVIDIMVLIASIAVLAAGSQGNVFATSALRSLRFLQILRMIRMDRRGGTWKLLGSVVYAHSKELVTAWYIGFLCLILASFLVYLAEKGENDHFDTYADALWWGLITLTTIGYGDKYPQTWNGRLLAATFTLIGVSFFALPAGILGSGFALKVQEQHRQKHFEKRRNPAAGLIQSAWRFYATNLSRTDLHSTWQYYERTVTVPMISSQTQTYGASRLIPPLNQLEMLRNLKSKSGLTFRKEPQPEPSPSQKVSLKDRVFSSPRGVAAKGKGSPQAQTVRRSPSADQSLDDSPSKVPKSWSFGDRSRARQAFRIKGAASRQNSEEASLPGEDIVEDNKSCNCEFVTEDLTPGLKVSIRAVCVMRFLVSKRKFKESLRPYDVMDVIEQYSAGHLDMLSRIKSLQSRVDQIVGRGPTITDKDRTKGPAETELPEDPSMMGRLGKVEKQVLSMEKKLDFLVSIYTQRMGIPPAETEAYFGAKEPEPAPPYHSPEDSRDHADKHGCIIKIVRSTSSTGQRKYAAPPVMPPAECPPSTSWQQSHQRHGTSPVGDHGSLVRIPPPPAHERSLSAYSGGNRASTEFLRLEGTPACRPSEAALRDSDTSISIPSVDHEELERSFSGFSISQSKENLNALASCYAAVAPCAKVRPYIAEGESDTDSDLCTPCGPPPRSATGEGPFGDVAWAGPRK

Sequence of Short transient receptor potential channel 4 (Mus musculus) (Q9QUQ5 whole entry, looked up): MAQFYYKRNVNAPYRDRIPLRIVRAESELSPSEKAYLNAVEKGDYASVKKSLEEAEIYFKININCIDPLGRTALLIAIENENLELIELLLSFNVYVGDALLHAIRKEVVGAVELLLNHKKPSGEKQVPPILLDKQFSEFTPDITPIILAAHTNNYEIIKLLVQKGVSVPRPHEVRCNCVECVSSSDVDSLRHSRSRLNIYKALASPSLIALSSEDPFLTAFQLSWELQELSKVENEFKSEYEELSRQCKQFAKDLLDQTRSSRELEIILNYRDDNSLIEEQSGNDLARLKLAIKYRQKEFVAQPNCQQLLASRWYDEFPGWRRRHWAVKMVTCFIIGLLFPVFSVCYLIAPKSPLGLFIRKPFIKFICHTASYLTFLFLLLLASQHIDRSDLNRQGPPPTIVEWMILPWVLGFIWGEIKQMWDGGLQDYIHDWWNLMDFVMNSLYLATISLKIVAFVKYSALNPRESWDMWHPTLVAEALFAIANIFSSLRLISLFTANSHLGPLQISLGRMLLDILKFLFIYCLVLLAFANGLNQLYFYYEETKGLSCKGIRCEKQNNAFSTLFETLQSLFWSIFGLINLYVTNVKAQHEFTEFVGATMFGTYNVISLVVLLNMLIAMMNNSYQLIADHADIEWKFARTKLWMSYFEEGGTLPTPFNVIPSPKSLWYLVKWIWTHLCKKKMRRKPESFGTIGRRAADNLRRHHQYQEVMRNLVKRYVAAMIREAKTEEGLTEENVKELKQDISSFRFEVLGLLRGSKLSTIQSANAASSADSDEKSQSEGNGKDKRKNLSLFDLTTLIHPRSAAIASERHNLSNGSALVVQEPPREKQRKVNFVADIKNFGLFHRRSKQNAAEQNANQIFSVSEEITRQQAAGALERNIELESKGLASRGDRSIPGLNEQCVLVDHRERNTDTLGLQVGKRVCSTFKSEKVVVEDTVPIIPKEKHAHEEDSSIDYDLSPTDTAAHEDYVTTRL
Sequence of Short transient receptor potential channel 6 (Mus musculus) (Q61143 whole entry, looked up): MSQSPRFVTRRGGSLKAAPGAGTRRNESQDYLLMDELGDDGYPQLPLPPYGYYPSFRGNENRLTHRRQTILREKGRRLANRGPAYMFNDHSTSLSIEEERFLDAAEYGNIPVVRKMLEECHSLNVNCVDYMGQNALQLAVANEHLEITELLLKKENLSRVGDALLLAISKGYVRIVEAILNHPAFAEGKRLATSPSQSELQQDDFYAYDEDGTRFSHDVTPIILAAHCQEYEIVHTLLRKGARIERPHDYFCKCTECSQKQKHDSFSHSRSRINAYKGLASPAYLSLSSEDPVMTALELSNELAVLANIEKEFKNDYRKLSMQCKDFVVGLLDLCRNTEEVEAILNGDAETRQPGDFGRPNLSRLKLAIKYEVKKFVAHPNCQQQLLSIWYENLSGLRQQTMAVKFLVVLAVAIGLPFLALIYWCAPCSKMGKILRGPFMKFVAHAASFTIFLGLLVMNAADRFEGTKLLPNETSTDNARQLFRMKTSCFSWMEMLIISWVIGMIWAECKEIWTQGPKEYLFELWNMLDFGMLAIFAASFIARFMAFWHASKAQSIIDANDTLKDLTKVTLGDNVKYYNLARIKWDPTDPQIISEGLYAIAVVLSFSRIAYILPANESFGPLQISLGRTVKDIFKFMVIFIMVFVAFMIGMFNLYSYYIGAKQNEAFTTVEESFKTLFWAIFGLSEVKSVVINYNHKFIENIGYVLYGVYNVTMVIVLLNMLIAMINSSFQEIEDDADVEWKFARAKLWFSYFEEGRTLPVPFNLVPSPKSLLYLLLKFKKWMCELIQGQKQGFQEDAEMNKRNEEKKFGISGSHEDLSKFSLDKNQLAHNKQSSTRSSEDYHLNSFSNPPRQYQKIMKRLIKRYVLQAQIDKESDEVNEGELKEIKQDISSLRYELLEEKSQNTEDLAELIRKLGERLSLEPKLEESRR
Sequence of Potassium voltage-gated channel subfamily KQT member 1 (Homo sapiens) (P51787 whole entry, looked up): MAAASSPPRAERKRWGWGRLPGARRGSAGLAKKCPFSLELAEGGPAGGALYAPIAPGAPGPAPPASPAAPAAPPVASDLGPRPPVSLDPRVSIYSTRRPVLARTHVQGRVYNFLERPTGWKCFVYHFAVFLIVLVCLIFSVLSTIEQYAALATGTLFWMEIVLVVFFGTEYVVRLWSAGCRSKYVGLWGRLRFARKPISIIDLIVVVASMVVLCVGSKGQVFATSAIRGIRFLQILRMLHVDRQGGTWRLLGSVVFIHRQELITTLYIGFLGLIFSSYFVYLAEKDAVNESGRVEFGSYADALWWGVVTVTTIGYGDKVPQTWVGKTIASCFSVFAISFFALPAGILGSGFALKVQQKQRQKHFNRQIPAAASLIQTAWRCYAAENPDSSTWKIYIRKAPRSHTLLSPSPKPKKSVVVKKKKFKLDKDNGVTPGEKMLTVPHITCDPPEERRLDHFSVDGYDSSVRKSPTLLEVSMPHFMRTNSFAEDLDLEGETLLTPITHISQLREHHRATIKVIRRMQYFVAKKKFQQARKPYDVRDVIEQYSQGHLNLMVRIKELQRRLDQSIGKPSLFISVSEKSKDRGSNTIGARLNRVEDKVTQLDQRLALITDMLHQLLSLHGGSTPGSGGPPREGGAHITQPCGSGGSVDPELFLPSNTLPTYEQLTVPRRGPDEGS

CCCCN(CC)CCCNC(=O)c1cc2cc3ccc(C)cc3nc2o1
inactive: outcome [1] | outcome [2] | outcome [4] | outcome [5] | outcome [6] | outcome [7] | outcome [8] | outcome [9] | outcome [10] | outcome [11] | outcome [12] | outcome [13] | outcome [14] | outcome [16] | outcome [17] | outcome [18] | outcome [19] | outcome [20]
active: potentiation [3] 19% | potentiation [15] 21.8%

CCN(CC)c1ncnc2sc3c(c12)CCC3
inactive: outcome [1] | outcome [2] | outcome [3] | outcome [4] | outcome [5] | outcome [6] | outcome [7] | outcome [8] | outcome [9] | outcome [10] | outcome [11] | outcome [12] | outcome [13] | outcome [14] | outcome [15] | outcome [16] | outcome [17] | outcome [18] | outcome [19] | outcome [20]

Cn1c(-c2ccc(F)cc2)cnc1NCc1ccc(F)cc1
active: inhibition [5] 90% | inhibition [6] 68% | inhibition [14] 22.5%
inactive: outcome [1] | outcome [2] | outcome [3] | outcome [4] | outcome [7] | outcome [8] | outcome [10] | outcome [11] | outcome [12] | outcome [13] | outcome [15] | outcome [16] | outcome [17]

CCCn1c(NC(=O)c2cccc(S(=O)(=O)N3CCCC3)c2)nc2ccccc21
active: potentiation [3] 11% | potentiation [4] 64% | inhibition [5] 87% | potentiation [15] 24.4%
inactive: outcome [1] | outcome [2] | outcome [6] | outcome [7] | outcome [8] | outcome [10] | outcome [11] | outcome [12] | outcome [13] | outcome [14] | outcome [16] | outcome [17]

CCCCNCc1cc(Cl)c(OCCC)c(OCC)c1
inactive: outcome [1] | outcome [2] | outcome [3] | outcome [4] | outcome [6] | outcome [7] | outcome [8] | outcome [10] | outcome [11] | outcome [12] | outcome [13] | outcome [14] | outcome [15] | outcome [16] | outcome [17]
active: inhibition [5] 86%

O=C(O)c1ccc(N/N=C/c2ccc(-c3cccc(Cl)c3)o2)cc1
active: inhibition [5] 87% | inhibition [6] 42%
inactive: outcome [1] | outcome [2] | outcome [3] | outcome [4] | outcome [7] | outcome [8] | outcome [10] | outcome [11] | outcome [12] | outcome [13] | outcome [14] | outcome [15] | outcome [16] | outcome [17]

CSC1=NC2(CCCCC2)C2=C(CCCC2)N1
inactive: outcome [1] | outcome [2] | outcome [3] | outcome [4] | outcome [6] | outcome [7] | outcome [8] | outcome [10] | outcome [11] | outcome [12] | outcome [13] | outcome [15] | outcome [16] | outcome [17]
active: inhibition [5] 96% | inhibition [14] 33%

CC(=O)OCCCN1C(=O)c2cccc3cc(Br)cc(c23)C1=O
active: inhibition [5] 96% | inhibition [6] 55% | inhibition [14] 14.5%
inactive: outcome [1] | outcome [2] | outcome [3] | outcome [4] | outcome [7] | outcome [8] | outcome [10] | outcome [11] | outcome [12] | outcome [13] | outcome [15] | outcome [16] | outcome [17]
